Screening results as filed in PubChem BioAssay.
aSyn yeast inh – rescues yeast growth from alpha-synuclein toxicity; Yeast expressing alpha-synuclein, growth rescue, BacTiter-Glo, 24 h; Potency, µM (doses to about 46.1 µM), without a hit: at the top dose growth rescue (activation), most hits filed as activators; 370,000 compounds, 0.14% hits; AID 652106; further: % of control where 0% means no effect; nearly all actives have a fitted effect of over 65% in size
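Readout is rescue of growth in alpha-synuclein-expressing yeast, so inhibitors of toxicity appear as activators. Growth after 24 hr at 30 deg C in galactose medium is quantified by luminescence.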
AT treatment – candidate therapy for ataxia-telangiectasia | F2112 A-T fibroblasts, KAP-1 phosphorylation AlphaLISA; neocarzinostatin DNA damage 30 min before lysis | Potency, µM (doses to about 57.5 µM), for the others: top-dose activation, most hits filed as activators | 320,000 compounds, 0.19% hits; further: % of control where 0% means no effect; nearly all actives have a fitted effect of over 45% in size
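hTERT-immortalized A-T patient fibroblasts (F2112), 500 cells/well in OPTI-MEM, 1% FBS, got compounds for 60 min, then NCS for 30 min at 37C. Lysates were then assayed for phospho-KAP-1 by AlphaLISA (anti-pKAP1 donor, anti-KAP1 acceptor beads), 6 hr at 25C.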
TDP43 rescue – TDP-43 toxicity inhibition in yeast. TDP-43 expressing yeast growth rescue, BacTiter-Glo, 24 h. Potency, µM (highest dose often 46.1 µM), without a hit: at the highest dose growth rescue (activation), hits mostly activators. 410,000 compounds, 1.8% hits; further: % of control where 0% means no effect; nearly all actives have a fitted effect of over 50% in size
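Yeast expressing TDP-43 (pregrown in raffinose, seeded at OD600=0.02 in galactose medium) exposed to compounds 24 hr at 30 deg C. Growth read by BacTiter-Glo luminescence; rescue of toxicity appears as increased signal.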
Abeta yeast res – A-beta toxicity reversal in yeast; AID 1347071; yeast expressing A-beta42, growth rescue, OD600, 48 h; response scale: 0% DMSO, 100% iron-clioquinol control; 410,000 compounds, 0.063% hits; Potency, µM (top dose mostly 46.1 µM), hits mostly activators; further: nearly all actives have a fitted effect of over 55% in size
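Yeast A-beta toxicity model in growth medium with pinned compounds, 48 h at 30 C; growth read as absorbance at 600 nm. Normalized to FeCl3/clioquinol equimolar mix (positive) and DMSO (negative).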
Mito fusion act – mitochondrial division inhibition or fusion activation. Potency, µM (highest dose often 46.1 µM), without a hit: at the highest dose growth rescue (activation), actives largely listed as activators. 320,000 compounds, 0.23% hits. S. cerevisiae fusion-defective mutant growth rescue, CellTiterGlo 48 h; further: % of control where 0% means no effect; nearly all actives have a fitted effect of over 45% in size
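Luminescent cell viability in 1536-well qHTS format served as the measure of rescued growth in ts fusion-mutant S. cerevisiae cultured on non-fermentable YPEG for 48 hours at 37C.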
FUS suppressor – suppressors of FUS proteinopathy in yeast. 390,000 compounds, 0.24% hits. S. cerevisiae FUS-expressing, growth rescue, OD600, 24 h. Potency, µM (titrated, usually from 76.6 µM), actives largely listed as activators;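 further: plate controls were DMSO vehicle for no effect and reference control for full effect; nearly all actives have a fitted effect of over 55% in size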
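FUS-expressing yeast, raffinose-pregrown, induced in 2% galactose minimal medium at OD 0.005; compounds in a dilution series, 24hr at 30C. Growth restoration read as absorbance at 600 nm. CP55940 positive control, DMSO negative.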
* = called active by the depositor; i = inactive; ? = inconclusive; / = no result shown. In the library only some 2.4% were active in any assay of this set; here they are far more common. The call rests on the fitted dose curve; in most records, active means well fitted curve in the direction sought with a large enough effect; inconclusive means small, poorly fitted or top-dose-only effect, or another doubt; inactive means no such curve, though single readings can be large; an effect the other way counts as inactive or inconclusive. Potency means the concentration at half of the fitted maximal effect.

SMILES	aSyn yeast inh	AT treatment	TDP43 rescue	Abeta yeast res	Mito fusion act	FUS suppressor
COc1cc(/C=C(/C#N)C(=O)NCc2ccccc2)cc(OC)c1OC	?	17.4%	20µM*	i	-0.4%	i
O=C(c1ccc(S(=O)(=O)N2CCCC2)cc1)N1CCN(c2cccc(Cl)c2)CC1	20.3%	-3.2%	?	i	-0.6%	/
CCc1ccc(N=c2c([N+](=O)[O-])nn(-c3ccccc3)n2O)cc1	17.7%	-3.7%	12.6µM*	?	17.8µM*	i
O=C(NC(=S)Nc1ccccc1Br)C1CCCC1	-1.1%	-8.6%	15.8µM*	?	-2.8%	i
CCN(CC)C(=O)OCc1c(-c2ccccc2)ncc2ccccc12	2.2%	8.8%	13.4%	i	21.1%	i
COc1ccc(OCc2ccc(C(=O)O)cc2)cc1	5.5%	-2.1%	14.1µM*	i	5.6%	i
Cn1nc(-c2ccc(OCC(=O)Nc3ccccc3)cc2)c2ccccc2c1=O	/	-1.0%	15.8µM*	i	7.8%	i
O=C(NC(=S)Nc1ccccc1F)C1CCCCC1	/	-7.6%	/	/	-0.9%	/
Cc1ccccc1Nc1nc(N)nc(CSc2nnc(C)n2C)n1	1.3%	1.5%	-0.1%	i	10.0%	i
Cc1ccccc1-c1cc(C(=O)NCc2ccc(OC(F)(F)F)cc2)n(CC2CC(c3cccnc3)=NO2)n1 (stereo not drawn)	16.0%	-1.0%	?	i	/	22.4µM*
CCC(=O)N1c2ccc(S(=O)(=O)N3CCN(c4cc(C)ccc4C)CC3)cc2CC1C (stereo not drawn)	1.4%	-3.9%	14.9%	i	1.8%	i
Cc1ccc(CNC(=O)C2CCN(S(=O)(=O)c3ccc4c(c3)oc(=O)n4C)CC2)cc1	/	/	1.2%	i	/	i
CCOC(=O)C1CCCN(C2CC(=O)N(c3ccc(N4C(=O)CC(N5CCCC(C(=O)OCC)C5)C4=O)cc3)C2=O)C1 (stereo not drawn)	5.7%	-2.3%	8.0%	i	-6.8%	i
COc1cc(C(O)c2nc(-c3cccc(C(C)C)c3)cs2)ccc1F (stereo not drawn)	-19.7%	/	22.4µM*	i	/	i
Cc1c(C2(O)CCCCC2)[nH]c2cc(C(F)(F)F)ccc12	-15.9%	-2.4%	6.31µM*	i	/	i
Cc1ccc(-c2c(C(=O)Nc3ccc(F)c(F)c3)oc(=O)c3ccccc23)cc1	/	/	-0.2%	i	/	i
CC(=O)N1c2ccc(S(=O)(=O)N3CCCC(C(=O)N4CCCCC4)C3)cc2CC1C (stereo not drawn)	-0.2%	3.0%	-24.8%	i	7.0%	i
COC(=O)c1cccc(NC(=O)c2cccc([N+](=O)[O-])c2)c1	-0.4%	-7.4%	12.6µM*	i	1.4%	i
CC1(C)Cc2c(c(N3CCOCC3)nc3snc(Br)c23)CO1	3.7%	12.0%	15.8µM*	i	-6.6%	i
Cc1cc(Nc2cccc(C)c2C)n2cnnc2n1	/	/	1.7%	i	/	i
COc1ccc([N+](=O)[O-])cc1NC(=O)C(C)OC(=O)C1CCCC1 (stereo not drawn)	-2.9%	-5.7%	26.7%	i	2.7%	i
Cc1c(Cl)cccc1NC(=O)N1CCC(CN2CCCC2)CC1	/	/	10.3%	i	/	i
COc1cc(C(O)c2nc(-c3cccc(F)c3)cs2)ccc1F (stereo not drawn)	?	/	15.8µM*	i	/	i
